Experimental data published in PubChem BioAssay (NCI).
This is part of a sample that, as a whole, favours compounds with a hit. Of some 83,000 tested, about 20% had one in any assay.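 96-well plates, one dose, 48 hours. Percent growth reported; active if below 10.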 Active and inactive are the calls of the source.

test system: HL-60(TB) leukemia; assay: NCI-60 one-dose screen, 48 h (100 = growth as untreated, 0 = no growth, -100 = all killed); details: 10 µM unless noted

Row | Compound | growth
1 | C#CCOc1ccc(C(Nc2ccc(OC)cc2)c2nnnn2C2CCCCC2)cc1 (stereo not given) | 84.7% (inactive)
2 | CCOP(=O)(OCC)OC[C@]12CCC(C)(C)C=C1[C@H]1CC[C@@H]3[C@@]4(C)CC[C@H](OP(=O)(OCC)OCC)C(C)(C)[C@@H]4CC[C@@]3(C)[C@]1(C)CC2 | -22.1% (active)
3 | CN1CCN(Cc2ccc(NC(=O)c3cncc(C#Cc4cnc5ccc(N6CCN(C)CC6)nn45)c3)cc2C(F)(F)F)CC1 | -31.5% (active)
4 | O=C(NNc1nc2cc(F)cc(F)c2n2cccc12)c1cnccn1 | -25% (active)
5 | NS(=O)(=O)c1ccc(Nc2nc(N/N=C/c3ccc4c(c3)OCO4)nc(Nc3ccccc3)n2)cc1 | 31.1% (inactive)
6 | CC1=C2C(=C[C@@](C)(COS(N)(=O)=O)[C@@H]2O)C(=O)[C@](C)(O)C12CC2 | 61.4% (inactive)
7 | Cn1ccnc1C(=O)/C=C/c1ccc(CNC(=O)c2ccc(S(F)(F)(F)(F)F)cc2)cc1 | -4.98% (active)
8 | O=C(N/N=C/c1ccc(Br)s1)c1[nH]c2ccc(Br)cc2c1-c1ccccc1 | -43.4% (active)
9 | CC1=C(C)C(=O)C(Nc2ccc(C)c(C)c2)=C(Br)C1=O | -37.7% (active)
10 | COc1ccccc1C(=O)CSc1nc(Nc2ccc(S(N)(=O)=O)cc2)c2ccccc2n1 | 94.5% (inactive)
11 | COc1ccc(-c2nc(SCCC(C)C)nc(N/N=C\c3ccc(O)cc3)c2C#N)cc1 | 73.3% (inactive)
12 | OCC(Nc1ncnc2ccc(-c3cnc4cnccn34)cc12)c1ccccc1 (stereo not given) | 78.1% (inactive)
13 | O=C(/C=C/c1ccc(F)cc1)c1ccc(O)cc1 | 81.9% (inactive)
14 | CCN1CCN(S(=O)(=O)c2oc(-c3ccc(Cl)cc3)nc2C#N)CC1 | 7.25% (active)
15 | Cc1ccc(-c2cc3nc(C(Cl)Cl)nc(-c4ccc(S(=O)(=O)N(C)C)cc4)n3n2)cc1 | 74.9% (inactive)
16 | COc1cc(C(=O)c2cc(C(C)=O)c3c(C)cccn23)cc(OC)c1OC | 88.9% (inactive)
17 | O=C(N/N=C/c1ccc([N+](=O)[O-])o1)c1[nH]c2ccc(Br)cc2c1-c1ccccc1 | -42.1% (active)
18 | O=C1[C@H]2Cc3c([nH]c4ccccc34)[C@@H](c3ccc(Br)cc3)N2C(=O)CN1C1CCN(Cc2ccccc2)CC1 | -28.4% (active)
19 | N#C/C(=C\c1cccc2c1OCO2)C(=O)Nc1sc2c(c1C#N)CCCC2 | 105% (inactive)
20 | CC(=O)OC[C@]12CC[C@@H](C(=O)/C=C/c3cccnc3)[C@@H]1[C@H]1CC[C@@H]3[C@@]4(C)CC[C@H](OC(C)=O)C(C)(C)[C@@H]4CC[C@@]3(C)[C@]1(C)CC2 | -15.1% (active)

Row | Compound | growth
21 | COc1ccc(CCOc2cc3c(cc2OC)CCN(C(=O)NCc2cocn2)C3c2ccc(C)cc2C)cc1 (stereo not given) | 5.9% (active)
22 | C#Cc1ccc(NC(=O)c2ccc(/C=C/C(=O)c3nccn3C)cc2)c(F)c1 | 7.29% (active)
23 | O=C(Cn1cc(CN2C(=O)c3ccc([N+](=O)[O-])cc3C2=O)nn1)Nc1ccc(F)cc1Cl | 99.2% (inactive)
24 | CCOc1ccc(C(=O)Nc2ncc(Cc3ccc(F)cc3)s2)cc1 | 1.55% (active)
25 | O=C(O)c1ccc(-n2c(=O)n(-c3cccc(C(F)(F)F)c3)c(=O)c3cc(-c4ccc(F)cc4F)ccc32)cc1 | -41.4% (active)
26 | CNc1sc(S(=O)(=O)NC)nc1S(=O)(=O)c1ccc(C)cc1 | 101% (inactive)
27 | Cc1ccc([C@H]2c3[nH]c4ccccc4c3C[C@H]3C(=O)N(CCCCCCC(=O)NO)CC(=O)N23)s1 | 50.1% (inactive)
28 | NC(N)=Nc1ccc(Oc2cccc(NC(N)=Nc3ccc(Cl)c(C(F)(F)F)c3)c2)cn1 | 0.375% (active)
29 | O=C(CSc1nnc(-c2ccc3nc(-c4ccccc4)[nH]c3c2)o1)Nc1ccc(C(=O)/C=C/c2ccccc2)cc1 | 109% (inactive)
30 | CCc1cc(O)ccc1Nc1cc(-c2ccc(-n3cccn3)cc2)[nH]n1 | 58.6% (inactive)
31 | CC(=O)N1N=C(c2cc3ccccc3oc2=O)CC1c1cn(-c2ccccc2)nc1-c1ccc(C)cc1 (stereo not given) | 107% (inactive)
32 | C=C(C)[C@@H]1CC[C@]2(C(=O)NC3CCCCC3)CC[C@]3(C)[C@H](CC[C@@H]4[C@@]5(C)CC[C@H](N)C(C)(C)[C@@H]5CC[C@]43C)[C@@H]12 | 74.5% (inactive)
33 | c1ccc2c(NCCCn3ccnc3)c3oc4ccccc4c3nc2c1 | -1.2% (active)
34 | CC1=NC2=NN3C(=NN2C(c2ccccc2)=C1)N=NC(c1ccc(Br)cc1)=C3c1ccc(Br)cc1 | 115% (inactive)
35 | O=C(CSc1nc2ccccc2c(=O)n1-c1ccccc1)Nc1ccc(S(=O)(=O)Nc2nccs2)cc1 | 78.7% (inactive)
36 | CN1CCN(Cc2ccc(NC(=O)c3cncc(C#Cc4cnc5ccc(O[C@@H]6CCOC6)nn45)c3)cc2C(F)(F)F)CC1 | -48.8% (active)
37 | c1ccc2c(NCCCN3CCOCC3)c3oc4ccccc4c3nc2c1 | -21.5% (active)
38 | CC(C)C(/C=C/c1[nH]ncc1-c1cc(Cl)ccc1O)N1CCOCC1 (stereo not given) | 93.5% (inactive)
39 | COc1ccc(NC(=O)[C@H](C)NC(=O)OC(C)(C)C)cc1C(=O)Nc1cccc(-c2cc(=O)c3c(OC)c(OC)c(OC)cc3o2)c1 | 2.88% (active)
40 | C#C[C@]1(O)CC[C@H]2[C@@H]3CC=C4c5sc(Nc6cc(OC)ccc6OC)nc5CC[C@]4(C)[C@H]3CC[C@@]21C | -5.2% (active)
